Test results as given in PubChem BioAssay (Tox21).
Results filed as inconclusive are left out. The source holds several records for some structures; these can differ, active in one and inactive in another. Calls of active or inactive are those of the source. Unless noted, calls come from the whole dose curve.

Key:
[1] = qHTS assay to identify small molecule agonists of the vitamin D receptor (VDR) signaling pathway - cell viability counter screen (AID 743224; active = well fitted curve in the direction sought with a large enough effect in the repeat runs; an effect the other way counts as inactive or inconclusive; note: series mostly up to about 63 µM; nearly all actives have a fitted effect of over 50% in size)
In short: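 Counter screen for cytotoxicity: VDR-bla cells at 2,000 cells/well, 16 h compound exposure, then CellTiter-Glo luminescence after the beta-lactamase measurement.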

[2] = qHTS assay to identify small molecule antagonists of the vitamin D receptor (VDR) signaling pathway - cell viability counter screen (AID 743225; active = well fitted curve in the direction sought with a large enough effect in the repeat runs; an effect the other way counts as inactive or inconclusive; note: nearly all actives have a fitted effect of over 50% in size)
In short: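 Viability counter screen run in the same wells as the beta-lactamase reporter assay: HEK 293T VDR-UAS-bla cells, 16 h compound exposure at 37C with 3 nM (final) 1-alpha,25-dihydroxyvitamin D3. CellTiter-Glo luminescence, 30 min, room temperature.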

[3] = qHTS assay to identify small molecule agonists of the NFkB signaling pathway - cell viability counter screen (AID 1159515); note: series mostly up to about 61 µM; nearly all actives have a fitted effect of over 55% in size
In short: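 Counter screen run alongside the NFkB-bla agonist assay: ME-180 reporter cells exposed to compounds for 5 hr, then lysed with CellTiter-Glo in the same wells. Luminescence, read after 30 min, reflects viable cells.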

[4] = qHTS assay to identify small molecule agonists of the endoplasmic reticulum stress response signaling pathway (AID 1159516; active = well fitted activation curve with a large enough effect in the signal ratio in the repeat runs, not every such curve was filed as active; the % refers to the signal ratio)
In short: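 For this screen, HeLa cells stably carrying beta-lactamase under the ER stress response element received test compounds, positive controls or DMSO for 5 hr at 37 C; B/G FRET substrate was then added and dual-wavelength emission recorded.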

[5] = qHTS assay to identify small molecule agonists of the endoplasmic reticulum stress response signaling pathway - cell viability counter screen (AID 1159517); note: series mostly up to about 61 µM; nearly all actives have a fitted effect of over 50% in size
In short: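 Cpd-treated ESRE-bla HeLa (5 hr, 37 C) → LiveBLAzer 2 hr RT → CellTiter-Glo 30 min RT → luminescence.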

[6] = qHTS assay to identify small molecule antagonists of the retinoid-related orphan receptor gamma (ROR-gamma) signaling pathway - cell viability counter screen (AID 1159520; active = well fitted curve in the direction sought with a large enough effect in the repeat runs; an effect the other way counts as inactive or inconclusive; note: nearly all actives have a fitted effect of over 50% in size)
In short: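 Tet-on ROR gamma CHO cells (1,000/well) were plated 4 hr, given compounds in DMSO for 2 hr at 37 C, then induced with 1 uM final doxycycline for 16 hr. Viability was read as ATP by CellTiter-Glo luminescence after 30 min.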

[7] = target: Nuclear receptor ROR-gamma (Homo sapiens) (UniProt P51449); assay: qHTS assay to identify small molecule antagonists of the retinoid-related orphan receptor gamma (ROR-gamma) signaling pathway (AID 1159521; active = well fitted curve in the direction sought with a large enough effect in the repeat runs; an effect the other way counts as inactive or inconclusive)
In short: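 Luminescence readout (ONE-Glo, 30 min RT) after 16 h doxycycline induction; loss of signal scored as antagonism. CHO cells with TET-inducible RORγ and RORE-LUC reporter; compounds added 2 h before 1 uM final doxycycline.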

[8] = qHTS assay to identify small molecule agonists of the AP-1 signaling pathway - cell viability counter screen (AID 1159525); note: nearly all actives have a fitted effect of over 55% in size
In short: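 Each titration point was normalised to DMSO and tetra n-octyl ammonium bromide controls. The read was Cell Titer Glo luminescence after 30 min at RT, following 5 h compound exposure of ME-180 AP-1-bla cells at 37 °C.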

[9] = qHTS assay to identify small molecule agonists of the AP-1 signaling pathway (AID 1159526)
[10] = target: Retinoic acid receptor RXR-alpha (Homo sapiens) (UniProt P19793); assay: qHTS assay to identify small molecule agonists of the RXR signaling pathway (AID 1159527); note: nearly all actives have a fitted effect of over 35% in size; note: potency is the fitted concentration of half-maximal effect
In short: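 Agonist mode; 9-cis retinoic acid positive control. HEK 293T UAS-bla reporter cells, 2% charcoal-stripped FBS, 16 hr compound exposure at 37 C/5% CO2. LiveBLAzer B/G FRET substrate 2 hr RT; ex 405, em 460/530 nm.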

Measured: Potency

Retinoic acid receptor RXR-alpha (Homo sapiens), sequence (P19793 whole entry, looked up): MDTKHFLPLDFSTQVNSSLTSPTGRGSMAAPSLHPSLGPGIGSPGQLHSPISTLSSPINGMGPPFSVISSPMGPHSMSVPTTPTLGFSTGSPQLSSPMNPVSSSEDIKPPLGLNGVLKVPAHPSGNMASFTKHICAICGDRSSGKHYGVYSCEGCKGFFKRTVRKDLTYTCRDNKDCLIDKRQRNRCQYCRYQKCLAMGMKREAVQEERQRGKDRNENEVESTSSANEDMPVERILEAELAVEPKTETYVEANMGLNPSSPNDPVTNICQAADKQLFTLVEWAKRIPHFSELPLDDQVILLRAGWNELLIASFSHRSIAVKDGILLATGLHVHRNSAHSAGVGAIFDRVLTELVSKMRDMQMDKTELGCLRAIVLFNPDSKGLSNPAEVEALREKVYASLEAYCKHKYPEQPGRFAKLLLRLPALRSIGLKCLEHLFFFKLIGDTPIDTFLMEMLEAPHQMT

CCCCCC(C)=O
inactive: all assays above

O=C1C(N(CO)C(=O)NCO)N(CO)C(=O)N1CO (configuration not stated)
inactive: all assays above

CC(C)c1ccc(C(C)C)cc1
inactive: all assays above

OB(O)O
active: [10] 15.5 µM
inactive: all other assays above

CCOC(=O)CC(=O)OCC
inactive: all assays above

Cc1cccc(C)c1[N+](=O)[O-]
inactive: all assays above

CC1(C)[C@@H](O[C@H]2O[C@H](C(=O)O)[C@@H](O)[C@H](O)[C@H]2O[C@@H]2O[C@H](C(=O)O)[C@@H](O)[C@H](O)[C@H]2O)CC[C@]2(C)[C@H]3C(=O)C=C4[C@@H]5C[C@@](C)(C(=O)O)CC[C@]5(C)CC[C@@]4(C)[C@]3(C)CC[C@@H]12
inactive: all assays above

Cc1ccc([N+](=O)[O-])cc1N
21.8 µM (active) and inactive: [10]
inactive: all other assays above

C=C(C)CC(C)(C)C
inactive: all assays above

OC[C@H]1O[C@@H](Oc2ccc(O)cc2)[C@H](O)[C@@H](O)[C@@H]1O
inactive: all assays above

OCC(CO)(CO)CO
inactive: all assays above

CC(C)(CO)CO
inactive: all assays above

C[Si](C)(C)N[Si](C)(C)C
inactive: all assays above

CN1Cc2c(N)cccc2C(c2ccccc2)C1 (configuration not stated)
inactive: all assays above

Cc1ccccc1Cl
inactive: all assays above

Cc1ccncc1
inactive: all assays above

CN1CCCC1=O
inactive: all assays above

C[n+]1ccn(CCO)c1
inactive: all assays above

CC(=O)OC(C)(C)C1CC=C(C)CC1 (configuration not stated)
inactive: all assays above

COc1c(Cl)ccc(Cl)c1C(=O)O
inactive: all assays above

C1CCCNCC1
inactive: all assays above

CCN(CC)CCNC(=O)c1ccc(N)cc1
not listed: [1] | [2]
inactive: all other assays above

Cc1ccc(C)c(S(=O)(=O)O)c1
inactive: all assays above

CC(=O)CC(=O)N(C)C
inactive: all assays above

NC1CCCCC1N (configuration not stated)
inactive: all assays above

CCCCCCCC(=O)O
inactive: all assays above

O=Cc1ccc(CO)o1
inactive: all assays above

CCc1cccc(CC)c1N
inactive: all assays above

COC(=O)CCCCC(=O)OC
inactive: all assays above

CC(=O)c1nccs1
inactive: all assays above

COc1ccccc1[N+](=O)[O-]
inactive: all assays above

O=C1O[C@H]([C@H](O)CO)C(O)=C1O
inactive: all assays above

CC(=O)OCCC(C)C
inactive: all assays above

OC1CCCCC1
inactive: all assays above

O=C(c1ccccc1)c1ccc(O)c(O)c1O
inactive: all assays above

OCC(O)CS (configuration not stated)
inactive: all assays above

CC[N+](CC)(CC(=O)Nc1c(C)cccc1C)Cc1ccccc1
inactive: all assays above

CCc1cccc(O)c1
inactive: all assays above

CC(=O)OC[C@H]1O[C@@](COC(C)=O)(O[C@H]2O[C@H](COC(C)=O)[C@@H](OC(C)=O)[C@H](OC(C)=O)[C@H]2OC(C)=O)[C@@H](OC(C)=O)[C@@H]1OC(C)=O
not listed: [1]
inactive: all other assays above

Cc1cc(C)c(O)c(C)c1
not listed: [1]
inactive: all other assays above

OCCOCCOCCOCCOCCO
not listed: [1]
inactive: all other assays above

O=[N+]([O-])c1cc(C(F)(F)F)ccc1Cl
inactive: all assays above

O=C1CCCCCCCCCCC1
not listed: [1]
inactive: all other assays above

CC/C(C)=N/O
not listed: [1]
inactive: all other assays above

CC(COCC(C)OC(=O)c1ccccc1)OC(=O)c1ccccc1 (configuration not stated)
not listed: [10]
inactive: all other assays above

COC(=O)/C=C\C(=O)OC
not listed: [1]
inactive: all other assays above

Brc1ccc(Oc2ccc(Br)cc2)cc1
not listed: [1] | [10]
inactive: all other assays above

CCCCCCCCC(=O)O
not listed: [5]
inactive: all other assays above

C=C(CC(=O)O)C(=O)O
not listed: [1]
inactive: all other assays above
